The values that follow come from ChEMBL document CHEMBL1201862, “PubChem BioAssay data set” (2004).

About 11,000 (3.5%) of roughly 310,000 compounds were called active. Inconclusive results (about 4%) are left out. No cut-off for these calls is given here. Many of the other results were omitted from the sample, so actives are more common in it than they were.

This assay has as its target T1, 4'-phosphopantetheinyl transferase ffp (Bacillus subtilis) (UniProt Q9F4F7).
T1 sequence (whole entry): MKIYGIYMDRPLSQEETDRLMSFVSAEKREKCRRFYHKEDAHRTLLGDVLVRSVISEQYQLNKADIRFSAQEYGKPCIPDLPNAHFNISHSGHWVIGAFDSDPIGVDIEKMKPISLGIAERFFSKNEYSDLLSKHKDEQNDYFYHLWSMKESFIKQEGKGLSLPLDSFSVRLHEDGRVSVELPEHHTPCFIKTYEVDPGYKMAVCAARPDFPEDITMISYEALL
Put plainly: qHTS Assay for Inhibitors of Bacillus subtilis Sfp phosphopantetheinyl transferase (PPTase). The class given is functional.
As for `Cl[Te]1(Cl)OCCO1`, the Potency is 158 nM (active).
